{"source": "PubChem BioAssay (NCATS)", "note": "Records with an inconclusive call do not appear. Active and inactive are the calls of the source. Calls follow the shape of the dose curve; as a rule, active = well fitted curve in the direction sought with a large enough effect; inconclusive = small, poorly fitted or top-dose-only effect, or effect the other way, or another doubt; inactive = no such curve, though single readings can be large or run the other way. Starred links: 1 amine or outer side, 2 acyl side, 3 side chain; linkers in the order of their positions; H or OH if unused. Positions of bridges follow the written chain, without caps; N, C: chain ends. Non-standard residues stand in square brackets, D forms with d. Residues, ends and D or L forms follow the SMILES beside them. ξ: configuration not given here. *: point of attachment. X3 = C[C@@H](Oc1ccc([C@H](N[*:1])C(=O)[*:2])cc1)[C@]1(/C=C\\C(=O)[*:3])CO1; d(aIle) = CC[C@H](C)[C@@H](N)C(=O)O; X2 = CC(C)[C@@H](O)C(C)C(=O)*; ξNMeF = CNC(Cc1ccccc1)C(=O)O; ξT = CC(O)C(N)C(=O)O; ξS = NC(CO)C(=O)O"}
{"assay": "10-beta competent E. coli microbial cell viability qHTS against the NCATS CANVASS Library (AID 1347376); also: 0% is about no effect", "conditions": "E. coli 10-beta viability, BacTiter-Glo ATP luminescence, overnight; series mostly up to 46.1 µM; activity change, negative = cytotoxic: at the top concentration", "description": "Natural products and their derivatives continue to be wellsprings of nascent therapeutic potential. However, many laboratories have limited resources for biological evaluation, leaving their previously isolated or synthesized compounds largely or completely untested. To address this issue, the Canvass library of natural products was assembled (https://tripod.nih.gov/canvass), in collaboration with academic and industry researchers, for quantitative high-throughput screening (qHTS) across a diverse set of cell-based and biochemical assays. The pure (>85% purity by liquid chromatography/mass spectrometry [LC/MS]) Canvass library of 346 natural products were submitted by 45 academic laboratories and companies around the world. We collected pure natural products to circumvent deconvolution and structure elucidation due to time and resource limitations. The library was formatted into 1536-well plates and evaluated in 50 qHTS (in an 11-pnt concentration series) bioassays with broad scope of disease-relevant mechanisms. The resulting data set from 50 different assays was then systematically analyzed to identify overall trends and specific natural products with interesting biological activities. Reported herein are the results of each individual qHTS and their corresponding assay protocol. The BacTiter-Glo microbial cell viability assay is a homogeneous method for determining the number of viable bacterial cells in culture based on quantitation of the ATP present. ATP is an indicator of metabolically active cells. The homogeneous assay procedure involves adding a single reagent (BacTiter-GloTM Reagent) directly to bacterial cells in medium and measuring luminescence. National Center for Advancing Translational Sciences (NCATS), Rockville, MD National Institute of Health (NIH), Bethesda, Maryland\n10-beta competent E.coli cytotoxicity protocol: 1. In a 1536 well, tissue culture treated white solid bottom plates (Greiner Bio-One North America), 5 uL of 10-beta competent E. coli suspension (0.9 OD culture diluted 0.2 OD) was dispensed into columns 1, 2, and 5-48 using the Multidrop Combi dispenser (Thermo Fisher Scientific). 2. Controls and compounds were pin transferred (~23 nL volume) to the assay plates via Wako Pin-tool (Wako Automation, Richmond VA) equipped with a 1536 pin head. The compounds were transferred to columns 5-48 resulting in a final concentration ranging from 0.17nM to 92uM. Daunomycin was used as a control in various concentrations (1mM working concentration; 1:2 dilution; 16 points; n=2; column 2, rows) for a final concentration range of 0.2 nM to 9.2 uM. 3. The assay plates were incubated overnight at 37C, 5% CO2, 95% humidity. 4. 2.5 uL of BacTiterGlo solution (Promega) was then added to the assay plates (column 1-48, rows 1-32). The assay plates were incubated at room temperature for 20 min. 5. Luminescence signal was acquired via the ViewLux plate reader using a clear emission filter, 2 second exposure and 2x binning settings."}
{"smiles": "C[C@]12CC(O)C3[C@@H](CC[C@@H]4C[C@@H](O)CC[C@]34CO)[C@@]1(O)CC[C@@H]2C1=CC(=O)OC1", "note": "(stereo not given in full)", "activity change, negative = cytotoxic": "-6.69% (inactive)"}
{"smiles": "COC1C(O)C(C)OC(OC2C(Oc3cccc4c(O)c5c(=O)oc6ccc(C)c7c(=O)oc(c34)c5c67)OC(C)C(O)C2O)C1O", "note": "(stereo not given)", "activity change, negative = cytotoxic": "-15.7% (inactive)"}
{"smiles": "C[N+](C)(C)CCc1c[nH]c2ccccc12", "activity change, negative = cytotoxic": "5.17% (inactive)"}
{"smiles": "CC[C@H](C)[C@H]1NC(=O)[C@@H](NC(=O)C(C)[C@H](O)C(C)C)[C@@H](C)OC(=O)C2COC(=O)CNC(=O)/C=C\\[C@]3(CO3)[C@@H](C)Oc3ccc(cc3)[C@H](NC1=O)C(=O)N(C)C(Cc1ccccc1)C(=O)NC(C(C)O)C(=O)N2", "note": "(stereo not given in full) (X2-T[d(aIle)][X3][ξNMeF][ξT][ξS]; ester 1-C; linker 3-6 via G)", "activity change, negative = cytotoxic": "-11.5% [at 27.5 µM] (inactive)"}
{"smiles": "CCC(=O)N[C@@H](C[C@H](C)C(Cl)(Cl)Cl)C(=O)N1C(=O)C=C(OC)[C@@H]1C[C@H](C)C(Cl)Cl", "activity change, negative = cytotoxic": "5.97% (inactive)"}
{"smiles": "CC[C@]12C=CCN3CC[C@]4(C(=C(C(=O)OC)C1)Nc1ccccc14)[C@@H]32", "activity change, negative = cytotoxic": "0.487% (inactive)"}
{"smiles": "C/C=C/[C@@H]1[C@H]2C[C@@H](C)CC[C@@H]2C(C)=C[C@H]1C(=O)c1c(O)c(-c2ccc(O)cc2)c[nH]c1=O", "activity change, negative = cytotoxic": "-1.01% (inactive)"}
{"smiles": "CO[C@H]1C[C@H](O[C@H]2[C@@H](O)C[C@H](O[C@H]3CC[C@]4(C=O)[C@H]5CC[C@]6(C)C(C7=CC(=O)OC7)CC[C@]6(O)[C@@H]5CC[C@]4(O)C3)O[C@@H]2C)O[C@H](C)[C@H]1O[C@H]1C[C@@H](OC)[C@@H](O[C@@H]2O[C@H](CO)[C@@H](O)[C@H](O)[C@H]2O)[C@@H](C)O1", "note": "(stereo not given in full)", "activity change, negative = cytotoxic": "-10.2% (inactive)"}
{"smiles": "CC[C@@H]1CN2CCC3(Nc4cccc(OC)c4C3=O)[C@@H]2C[C@@H]1/C(=C\\OC)C(=O)OC", "note": "(stereo not given in full)", "activity change, negative = cytotoxic": "-12.7% (inactive)"}
{"smiles": "CC[C@H]1CN2CCc3c([nH]c4cccc(OC)c34)[C@@H]2C[C@@H]1/C(=C\\OC)C(=O)OC", "activity change, negative = cytotoxic": "-7.5% (inactive)"}
{"smiles": "C1=C2CCCN[C@H]2C2CC1[C@H]1CCCCN1C2", "note": "(stereo not given in full)", "activity change, negative = cytotoxic": "4.78% (inactive)"}
{"smiles": "C/C=C1/CN2C3CC1C1=CCC(=O)N4c5ccccc5[C@@]3(C[C@@H]2C2=C[C@H]3C5CC6N(CC[C@@]67c6ccccc6N(C2=O)[C@@H]37)C/C5=C/C)[C@H]14", "note": "(stereo not given in full)", "activity change, negative = cytotoxic": "2.89% (inactive)"}
{"smiles": "C=C(C)[C@H]1C(=O)c2c3c(cc4c5c(n1c24)[C@@]1(C)[C@@H](CC[C@H]2[C@](C)(/C=C/C=C(\\C)C(=O)O)[C@@H](O)CC[C@@]21C)C5)C1=CC(C)(C)OC(C)(C)[C@H]1[C@@H]3O", "activity change, negative = cytotoxic": "-3.48% (inactive)"}
{"smiles": "C/C=C1/CN2CC[C@@]34c5ccccc5N(C)[C@@H]3[C@@H]2C[C@@H]1[C@H]4C(=O)OC", "activity change, negative = cytotoxic": "0.376% (inactive)"}
{"smiles": "CC(C)CC1C(=O)O[C@H](C(C)C)C(=O)N(C)C(CC(C)C)C(=O)O[C@@H](C(C)C)C(=O)N(C)C(CC(C)C)C(=O)O[C@H](C(C)C)C(=O)N(C)C(CC(C)C)C(=O)O[C@@H](C(C)C)C(=O)N1C", "note": "(stereo not given in full)", "activity change, negative = cytotoxic": "18.9% (inactive)"}
{"smiles": "CCCC[C@@H]1CC[C@H]2CCCC(CCCO)N12", "note": "(stereo not given in full)", "activity change, negative = cytotoxic": "-16.7% (inactive)"}
{"smiles": "O[C@H]1C=C[C@@]23CCN(Cc4cc5c(cc42)OCO5)[C@@H]3C1", "activity change, negative = cytotoxic": "-7.89% (inactive)"}
{"smiles": "CO[C@@H](/C=C/CC/C=C/C(=O)O)[C@@H](O)[C@H](C)/C=C(\\C)[C@H](O)[C@H](C)C(=O)CCCC1CC(=O)NC(=O)C1", "activity change, negative = cytotoxic": "-3.67% (inactive)"}
{"smiles": "CCCCC1CC[C@H]2CCCC(CCC)N12", "note": "(stereo not given in full)", "activity change, negative = cytotoxic": "-10.1% (inactive)"}
{"smiles": "COC1=C(C2=C(OC)C(=O)c3cc4c(c(O)c3C2=O)C(=O)O[C@H](C)C4)C(=O)c2c(cc3c(c2O)C(=O)O[C@H](C)C3)C1=O", "activity change, negative = cytotoxic": "-4.05% [at 15.4 µM] (inactive)"}
{"smiles": "C=C[C@H]1CN2CCc3c([nH]c4cccc(OC)c34)[C@@H]2C[C@@H]1/C(=C\\OC)C(=O)OC", "activity change, negative = cytotoxic": "-5.22% (inactive)"}
{"smiles": "CC[C@@H]1CN2CCc3c([nH]c4cccc(OC)c34)[C@@H]2C[C@@H]1/C(=C\\OC)C(=O)OC", "activity change, negative = cytotoxic": "-10.5% (inactive)"}
{"smiles": "C/C=C(\\C)C(=O)O[C@@H]1[C@@H](O)[C@@H]2O[C@H]3[C@H](O[C@@H](CCCCC)CCCCCCC(=O)CCC(=O)OC[C@@H](O2)[C@H]1OC(=O)/C=C/c1ccccc1)O[C@H](C)[C@H](OC(C)=O)[C@@H]3O", "activity change, negative = cytotoxic": "1.51% (inactive)"}
{"smiles": "c1ccc2nc3c(cc2c1)[nH]c1ccccc13", "activity change, negative = cytotoxic": "4.09% (inactive)"}
{"smiles": "CO[C@H]1[C@H](O[C@H]2CC[C@]3(C=O)[C@H]4CC[C@]5(C)[C@@H](C6=CC(=O)OC6)CC[C@]5(O)[C@@H]4CC[C@]3(O)C2)O[C@H](C)[C@H](O)[C@@H]1OC", "activity change, negative = cytotoxic": "-7.56% (inactive)"}
{"smiles": "C[C@]12CC(O)C3[C@@H](CCC4C[C@@H](O)CC[C@@]43CO)[C@@]1(O)CC[C@@H]2C1=CC(=O)OC1", "note": "(stereo not given in full)", "activity change, negative = cytotoxic": "0.0665% (inactive)"}
{"smiles": "C=C[C@]12C=CCN3CC[C@@]4(c5ccccc5NC(=O)[C@@H]4C1)[C@@H]32", "activity change, negative = cytotoxic": "-7.41% (inactive)"}
{"smiles": "C/C(=C\\[C@H](C)C(=O)C[C@H](O)CC1CC(=O)NC(=O)C1)[C@@H]1OC(=O)/C=C/CC/C=C/C=C/[C@@H]1C", "activity change, negative = cytotoxic": "-14.2% (inactive)"}
{"smiles": "CO[C@@]12c3c(C)cc(O)c4c(=O)occ(c34)C(=O)[C@@H]1[C@]13COC(=O)c4c(O)cc(C)c(c41)C(=O)[C@H]2[C@@H]3OC(C)=O", "activity change, negative = cytotoxic": "-21.2% (inactive)"}
{"smiles": "CCCC[C@@H](C)/C=C1/CN2CCC[C@H]2[C@@](C)(O)[C@@H]1O", "activity change, negative = cytotoxic": "-6.75% (inactive)"}
{"smiles": "C=CC(C)(C)[C@@]12C[C@H]3C(=O)N/C(=C/c4cnc[nH]4)C(=O)N3[C@@H]1Nc1ccccc12", "activity change, negative = cytotoxic": "6.34% (inactive)"}
{"smiles": "C/C=C1/CN2CC[C@]34C(=C(C(=O)OC)[C@H]1C[C@H]23)Nc1ccccc14", "activity change, negative = cytotoxic": "-3.71% (inactive)"}
{"smiles": "C=CC(C)(C)[C@@]12C[C@H]3C(=O)N/C(=C\\c4cnc[nH]4)C(=O)N3[C@@H]1Nc1ccccc12", "activity change, negative = cytotoxic": "2.5% (inactive)"}
{"smiles": "CO[C@H]([C@@H](C)[C@H]1O[C@]1(C)C[C@H](C)/C=C/C=C(\\C)[C@H]1O[C@@H](CC(=O)O)CC[C@@H]1C)[C@@H](C)O", "activity change, negative = cytotoxic": "-6.49% (inactive)"}
{"smiles": "C[C@]12CCC3[C@@H](CC[C@@H]4C[C@@H](O)CC[C@]34CO)[C@@]1(O)CC[C@@H]2C1=CC(=O)OC1", "note": "(stereo not given in full)", "activity change, negative = cytotoxic": "-8.14% (inactive)"}
